In ChEMBL document CHEMBL3988442, “University of Dundee, Small-Polar-MMV Screening Library” (2021):
For some assays here: Potency and affinity values are given separately.

Experiments:
Design in all cases: scale not given: direction of the effect not stated beside the values
[1] = molecular target: Protein translocase subunit SecA (Escherichia coli (strain K12)) (UniProt P10408); experiment: Assay to Identify E. coli SecA ATPase Inhibitors; type: functional; conditions: 30 µM
[2] = molecular target: T1, Ubiquitin-activating enzyme e1, putative (Leishmania donovani (strain BPK282A1)) (UniProt E9BSI1); experiment: Leishmania donovani Ubiquitin Activating Enzyme (LdE1); type: functional; conditions: 30 µM
T1 sequence (whole entry): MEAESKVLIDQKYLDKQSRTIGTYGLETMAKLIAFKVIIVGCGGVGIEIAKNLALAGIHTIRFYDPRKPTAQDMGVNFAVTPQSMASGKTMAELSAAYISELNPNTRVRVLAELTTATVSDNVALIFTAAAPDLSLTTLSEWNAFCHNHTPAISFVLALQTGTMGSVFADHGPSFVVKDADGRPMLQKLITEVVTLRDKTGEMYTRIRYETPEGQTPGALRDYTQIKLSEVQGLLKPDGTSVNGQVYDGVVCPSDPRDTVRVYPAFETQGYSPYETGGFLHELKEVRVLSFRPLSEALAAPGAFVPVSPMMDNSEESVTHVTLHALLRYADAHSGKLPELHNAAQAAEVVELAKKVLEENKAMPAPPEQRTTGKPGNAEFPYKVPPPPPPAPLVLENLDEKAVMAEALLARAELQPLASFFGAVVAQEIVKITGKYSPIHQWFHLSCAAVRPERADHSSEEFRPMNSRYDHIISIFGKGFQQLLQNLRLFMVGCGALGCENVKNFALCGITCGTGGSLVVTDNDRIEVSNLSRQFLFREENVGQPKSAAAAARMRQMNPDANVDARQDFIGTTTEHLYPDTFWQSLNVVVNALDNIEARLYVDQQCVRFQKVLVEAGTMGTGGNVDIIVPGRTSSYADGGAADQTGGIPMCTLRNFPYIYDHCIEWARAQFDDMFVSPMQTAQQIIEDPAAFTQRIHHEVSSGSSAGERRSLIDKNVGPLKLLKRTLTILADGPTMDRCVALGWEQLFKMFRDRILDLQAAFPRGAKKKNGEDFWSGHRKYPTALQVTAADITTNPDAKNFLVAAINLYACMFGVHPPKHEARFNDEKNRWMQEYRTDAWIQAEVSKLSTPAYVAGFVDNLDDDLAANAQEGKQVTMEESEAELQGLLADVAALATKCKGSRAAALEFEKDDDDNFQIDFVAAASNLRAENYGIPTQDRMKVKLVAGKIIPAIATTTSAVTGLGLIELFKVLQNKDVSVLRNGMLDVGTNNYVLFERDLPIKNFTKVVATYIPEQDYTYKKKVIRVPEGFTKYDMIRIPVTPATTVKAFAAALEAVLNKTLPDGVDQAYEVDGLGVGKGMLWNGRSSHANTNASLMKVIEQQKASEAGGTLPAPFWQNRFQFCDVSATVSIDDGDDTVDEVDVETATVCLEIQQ

[3] = molecular target: Sialic acid-binding Ig-like lectin 9 (Homo sapiens) (UniProt Q9Y336); experiment: Hs-Siglec9 ALPHAscreen SOP 20170721; conditions: 10 µM
Sialic acid-binding Ig-like lectin 9 (Homo sapiens), sequence (Q9Y336 whole entry): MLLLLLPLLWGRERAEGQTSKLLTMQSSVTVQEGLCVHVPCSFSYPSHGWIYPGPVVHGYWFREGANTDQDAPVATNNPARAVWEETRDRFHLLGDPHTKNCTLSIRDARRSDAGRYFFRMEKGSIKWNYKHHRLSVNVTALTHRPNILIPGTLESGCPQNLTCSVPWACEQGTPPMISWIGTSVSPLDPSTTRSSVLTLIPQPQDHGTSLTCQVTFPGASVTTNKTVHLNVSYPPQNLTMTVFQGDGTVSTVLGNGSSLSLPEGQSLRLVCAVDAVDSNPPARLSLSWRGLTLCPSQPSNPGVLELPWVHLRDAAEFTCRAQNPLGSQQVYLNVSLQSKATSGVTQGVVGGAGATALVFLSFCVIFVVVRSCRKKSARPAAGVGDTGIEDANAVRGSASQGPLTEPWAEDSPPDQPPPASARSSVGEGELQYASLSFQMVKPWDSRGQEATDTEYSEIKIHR

[4] = system: Trypanosoma cruzi; experiment: Trypanosoma cruzi phosphomannomutase and mannose-1-phosphate guanylyltransferase assay; type: functional; conditions: 10 µM
[5] = molecular target: T2, Arginase-2, mitochondrial (Homo sapiens) (UniProt P78540); experiment: in vitro enzyme assay to detect the production of urea directly proportional to the activity of Arginase II; type: functional; conditions: 33.3 µM; note: in the data most compounds retested in dose-response had high values
T2 sequence (whole entry): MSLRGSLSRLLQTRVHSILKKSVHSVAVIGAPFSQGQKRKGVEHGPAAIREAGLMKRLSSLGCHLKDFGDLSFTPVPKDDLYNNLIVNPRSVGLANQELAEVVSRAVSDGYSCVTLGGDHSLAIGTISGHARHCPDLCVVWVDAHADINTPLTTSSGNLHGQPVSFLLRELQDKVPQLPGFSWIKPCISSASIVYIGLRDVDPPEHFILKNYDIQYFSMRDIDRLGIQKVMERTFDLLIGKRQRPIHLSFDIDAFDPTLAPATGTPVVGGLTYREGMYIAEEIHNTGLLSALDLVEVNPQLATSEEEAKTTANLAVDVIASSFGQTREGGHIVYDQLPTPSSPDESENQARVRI

[6] = molecular target: T3, Proteasome subunit beta (Trypanosoma cruzi) (UniProt O96673); experiment: Trypanosoma cruzi proteasome chymotrypsin-like activity (TcProtChymo) assay.; note: in the data most compounds retested in dose-response had high values; type: functional; conditions: 9.37 µM
T3 sequence (whole entry): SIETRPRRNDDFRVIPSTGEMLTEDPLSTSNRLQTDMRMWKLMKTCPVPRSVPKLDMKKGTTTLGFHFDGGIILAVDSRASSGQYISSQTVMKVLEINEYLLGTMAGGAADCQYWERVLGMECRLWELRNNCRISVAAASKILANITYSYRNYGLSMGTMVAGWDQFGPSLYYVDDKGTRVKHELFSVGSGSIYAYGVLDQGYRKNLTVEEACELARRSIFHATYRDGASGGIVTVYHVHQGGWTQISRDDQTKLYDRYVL

[7] = organism: Homo sapiens; experiment: To identify inhibition of the IFN signalling (Jak-Stat) pathway via expression of an eGFP reporter gene under the control of an IFN-stimulated response element (ISRE) containing MxA promoter.; type: functional; conditions: 30 µM
[8] = molecular target: T4, Tyrosyl-tRNA synthetase, putative (Trypanosoma cruzi (strain CL Brener)) (UniProt Q4DSP6); experiment: Trypanosoma cruzi tyrosyl tRNA synthetase (TcYRS) _High Tyrosine SOP; type: functional; conditions: 30 µM; note: in the data most compounds retested in dose-response had high values
T4 sequence (whole entry): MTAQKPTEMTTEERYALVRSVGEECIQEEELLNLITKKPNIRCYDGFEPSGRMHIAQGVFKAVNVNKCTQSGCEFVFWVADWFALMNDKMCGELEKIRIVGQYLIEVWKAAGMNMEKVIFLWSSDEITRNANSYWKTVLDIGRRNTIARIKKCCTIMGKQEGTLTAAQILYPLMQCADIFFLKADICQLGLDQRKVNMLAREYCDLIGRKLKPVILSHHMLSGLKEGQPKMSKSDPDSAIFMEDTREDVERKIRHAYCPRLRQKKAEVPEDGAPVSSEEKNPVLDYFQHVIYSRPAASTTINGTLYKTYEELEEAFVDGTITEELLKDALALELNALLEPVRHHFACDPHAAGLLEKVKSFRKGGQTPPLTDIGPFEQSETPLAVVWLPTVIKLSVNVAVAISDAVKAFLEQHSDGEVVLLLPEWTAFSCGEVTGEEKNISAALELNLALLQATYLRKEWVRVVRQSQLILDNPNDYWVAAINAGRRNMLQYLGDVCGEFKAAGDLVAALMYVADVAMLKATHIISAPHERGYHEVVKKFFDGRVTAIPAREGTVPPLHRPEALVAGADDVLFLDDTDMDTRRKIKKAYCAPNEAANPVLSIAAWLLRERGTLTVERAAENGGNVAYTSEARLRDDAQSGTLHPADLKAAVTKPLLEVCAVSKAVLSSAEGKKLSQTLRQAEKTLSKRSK

[9] = molecular target: T4, Tyrosyl-tRNA synthetase, putative (Trypanosoma cruzi (strain CL Brener)); experiment: Trypanosoma cruzi tyrosyl tRNA synthetase (TcYRS) SOP; type: functional; conditions: 30 µM
[10] = molecular target: Chromo domain-containing protein 1 (Saccharomyces cerevisiae (strain ATCC 204508 / S288c) (Baker's yeast)) (UniProt P32657); experiment: ScCHD-1 Enzyme Inhibition Assay; type: functional; conditions: 30 µM; note: in the data most compounds retested in dose-response had high values
Chromo domain-containing protein 1 (Saccharomyces cerevisiae (strain ATCC 204508 / S288c) (Baker's yeast)), sequence (P32657 whole entry, the tested form may be a part): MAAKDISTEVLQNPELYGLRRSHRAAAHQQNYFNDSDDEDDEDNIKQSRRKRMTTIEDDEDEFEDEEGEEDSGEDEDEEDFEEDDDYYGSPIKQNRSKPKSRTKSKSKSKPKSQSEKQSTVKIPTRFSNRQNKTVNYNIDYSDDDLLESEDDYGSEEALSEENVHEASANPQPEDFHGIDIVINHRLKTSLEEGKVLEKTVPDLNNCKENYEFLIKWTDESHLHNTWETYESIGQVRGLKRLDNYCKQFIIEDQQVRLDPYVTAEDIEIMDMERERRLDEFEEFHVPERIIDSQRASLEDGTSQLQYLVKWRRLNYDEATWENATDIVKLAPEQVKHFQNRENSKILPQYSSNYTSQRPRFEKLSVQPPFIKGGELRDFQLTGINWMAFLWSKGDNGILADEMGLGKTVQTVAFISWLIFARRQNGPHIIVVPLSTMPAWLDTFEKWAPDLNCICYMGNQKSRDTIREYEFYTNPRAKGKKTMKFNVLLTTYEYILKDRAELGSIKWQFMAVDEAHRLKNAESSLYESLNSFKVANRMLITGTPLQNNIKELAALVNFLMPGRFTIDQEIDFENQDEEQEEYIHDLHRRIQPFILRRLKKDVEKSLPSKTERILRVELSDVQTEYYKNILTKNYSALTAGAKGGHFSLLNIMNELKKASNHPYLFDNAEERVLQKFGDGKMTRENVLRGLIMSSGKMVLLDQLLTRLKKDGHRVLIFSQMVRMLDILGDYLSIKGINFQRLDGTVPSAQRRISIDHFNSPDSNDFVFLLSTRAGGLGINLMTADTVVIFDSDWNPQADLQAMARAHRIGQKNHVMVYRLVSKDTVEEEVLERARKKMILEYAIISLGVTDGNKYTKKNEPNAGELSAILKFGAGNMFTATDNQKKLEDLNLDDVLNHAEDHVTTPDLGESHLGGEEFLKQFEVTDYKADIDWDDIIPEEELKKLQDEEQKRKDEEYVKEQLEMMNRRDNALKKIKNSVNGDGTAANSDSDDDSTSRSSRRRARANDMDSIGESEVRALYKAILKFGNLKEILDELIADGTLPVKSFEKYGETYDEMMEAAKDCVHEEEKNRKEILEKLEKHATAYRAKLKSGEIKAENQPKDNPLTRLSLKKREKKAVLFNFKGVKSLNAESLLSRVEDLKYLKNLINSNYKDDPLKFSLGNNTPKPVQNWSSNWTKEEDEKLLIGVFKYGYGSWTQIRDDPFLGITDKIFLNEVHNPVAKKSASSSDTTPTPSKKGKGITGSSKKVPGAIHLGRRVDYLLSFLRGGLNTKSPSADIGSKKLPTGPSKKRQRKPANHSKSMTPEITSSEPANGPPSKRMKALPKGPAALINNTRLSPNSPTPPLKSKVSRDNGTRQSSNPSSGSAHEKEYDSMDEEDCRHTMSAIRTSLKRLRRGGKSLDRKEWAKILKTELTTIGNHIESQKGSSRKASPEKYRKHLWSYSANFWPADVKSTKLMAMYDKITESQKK

Protein translocase subunit SecA (Escherichia coli (strain K12)), sequence (P10408 whole entry): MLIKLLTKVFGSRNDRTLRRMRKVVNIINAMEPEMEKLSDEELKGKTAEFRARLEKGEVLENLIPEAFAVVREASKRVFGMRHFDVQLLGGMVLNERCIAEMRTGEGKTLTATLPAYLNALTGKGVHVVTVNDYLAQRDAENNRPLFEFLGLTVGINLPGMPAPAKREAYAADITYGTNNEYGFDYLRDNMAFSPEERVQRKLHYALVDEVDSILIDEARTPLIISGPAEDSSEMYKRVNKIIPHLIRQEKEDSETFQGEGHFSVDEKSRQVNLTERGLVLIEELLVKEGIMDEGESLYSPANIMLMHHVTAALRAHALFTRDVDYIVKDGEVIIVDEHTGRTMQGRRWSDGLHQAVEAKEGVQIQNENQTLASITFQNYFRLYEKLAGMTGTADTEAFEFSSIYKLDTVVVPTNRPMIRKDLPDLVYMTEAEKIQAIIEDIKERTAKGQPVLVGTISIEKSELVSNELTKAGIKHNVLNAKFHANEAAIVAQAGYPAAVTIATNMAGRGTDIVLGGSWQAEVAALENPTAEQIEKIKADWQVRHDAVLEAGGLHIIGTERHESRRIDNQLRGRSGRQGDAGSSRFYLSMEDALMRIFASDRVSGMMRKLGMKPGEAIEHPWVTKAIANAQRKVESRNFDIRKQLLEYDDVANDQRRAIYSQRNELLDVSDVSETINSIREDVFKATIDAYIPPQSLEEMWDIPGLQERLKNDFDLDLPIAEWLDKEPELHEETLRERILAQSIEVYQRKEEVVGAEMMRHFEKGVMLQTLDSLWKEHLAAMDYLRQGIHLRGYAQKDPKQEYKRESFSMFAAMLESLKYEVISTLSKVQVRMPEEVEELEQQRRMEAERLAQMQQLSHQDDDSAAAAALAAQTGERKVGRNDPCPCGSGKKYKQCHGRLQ

| Structure (SMILES) | Percent Effect [1] | Percent Effect [2] | Percent Effect [3] | Percent Effect [4] | Percent Effect [5] | Percent Effect [6] | Percent Effect [7] | Percent Effect [8] | Percent Effect [9] | Percent Effect [10] |
| --- | --- | --- | --- | --- | --- | --- | --- | --- | --- | --- |
| CN(C)c1ccc(C(=O)NCC2(c3ccccc3)CCOCC2)cc1 | -0.155% | 22.7% | -5.97% | 1.38% | -2.21% | 15.4% | 9.64% | 0% | 15% | -24.2% |
| COCCC(=O)N1C[C@H]2CN(Cc3cccc(C)n3)C(=O)[C@H]2C1 | -1.95% | 3.9% | -4.82% | -0.563% | 2.74% | 0.0858% | -13.5% | 7.73% | 7.5% | -4.73% |
| Cc1nc(COC[C@@H]2CCC[C@@]23CNCCO3)cs1 | -4.17% | 6.49% | -6% | -4.19% | 4.05% | 13% | 8.21% | 6.84% | 2.56% | -5.3% |
| NC(=O)c1cc(C2CCCN(CCc3ccccn3)C2)n[nH]1 (stereo not given) | -0.145% | -12.8% | -3.53% | 3.29% | 4.1% | -3.67% | 2.63% | 3.35% | -1.21% | -1.37% |
| CNC(=O)C1CCC(NC(=O)N(C)Cc2c(C)noc2C)CC1 (stereo not given) | -5.49% | 10.3% | -15.1% | 11% | -3.28% | 1.96% | 2.07% | 6.22% | 18.1% | 96.3% |
| CN1CCN(C(=O)c2cccc(OCc3cscn3)c2)CC1 | -6.48% | 2.56% | -10.9% | -3.1% | -0.41% | -1.62% | 19.3% | 0.478% | 6.02% | 5.6% |
| Cc1occc1C(=O)N1CCC2(CCC(C(=O)NCC3CC3)O2)CC1 (stereo not given) | -0.841% | 19.5% | 1.13% | -0.75% | 1.83% | 13% | 6.84% | 11.6% | 20% | -4.43% |
| CO[C@@H]1CC[C@@H](N(C)C(=O)COc2ccc(F)cc2)[C@H]1O | -0.0302% | 9.33% | 5.58% | -6.31% | 5.31% | 10.8% | 9.43% | 1.06% | 7.5% | -24% |
| COc1cc(CNC(=O)C2CC(=O)N(C(C)C)C2)ccn1 (stereo not given) | -1.79% | 10.3% | -1.27% | -1.22% | 2.05% | 12.7% | 24.4% | 3.35% | 10.8% | -3.72% |
| c1ccc(-n2ncc(CN3CCCC3Cn3cccn3)n2)cc1 (stereo not given) | -6.8% | -13% | 24.4% | -2.61% | -0.205% | 5.44% | 1.65% | -1.96% | -2.35% | 3.05% |
| CN(C)CCN1C(=O)CCC12CCN(C(=O)c1cccnc1)CC2 | -1.32% | 3.9% | -3.7% | -0.75% | 0.457% | 5.75% | 3.46% | 1.93% | 2.5% | -20.4% |
| CCc1ccc(O)c(C(=O)NC2CCN(S(=O)(=O)CC)CC2)c1 | -6.37% | 17.9% | -17.5% | 5.35% | -4.92% | 10.2% | 20.5% | 1.44% | 22.9% | -10.9% |
| Cc1ccc([C@@H]2CN(C(=O)c3ccc[nH]3)C[C@H]2NC(=O)C2CC2)cc1 | -2.9% | 5.41% | 1.4% | -4.56% | -3.85% | 17.3% | 30.6% | 2.66% | 7.32% | -6.72% |
| Cn1cc(C(=O)NC2CCN(Cc3ccn(C)c(=O)c3)CC2)cn1 | -0.0592% | -7.69% | -4.2% | -1.41% | 4.51% | 3.67% | 26.8% | -1.44% | -3.61% | -4.65% |
| CN(C)C[C@H]1OC[C@@H]2CCN(S(=O)(=O)c3cccs3)C[C@@H]21 | -10.2% | 1.3% | 12.5% | -2.43% | -2.43% | 2.56% | 0.627% | -0.526% | -2.56% | 19.4% |
| CC(C)CCC(=O)NC(C)c1nnc2n1CCCCC2 (stereo not given) | -1.02% | 10.4% | 4.23% | 2.42% | -0.205% | 6.84% | -5.87% | 2.94% | 7.06% | -9.02% |
| Cc1cc(N2CCC(Cc3ccccc3)CC2)nc(-c2ccncc2)n1 | -1.61% | -15.6% | 11% | 14.4% | -6.76% | -5.44% | -2.83% | 18.6% | 7.06% | 4.27% |
| COC[C@@H]1CC[C@H]2[C@H](CCN2S(=O)(=O)c2ccc(F)cc2)O1 | -2.35% | 6.49% | -4.91% | -3.02% | -0.405% | 12.1% | 11.2% | 4.74% | 7.69% | -2.82% |
| COc1ccc(CC(=O)NC2(C)CCS(=O)(=O)C2)cc1F (stereo not given) | -0.834% | 10.7% | -4.85% | 0.803% | -1.77% | 4.5% | 8.89% | 5.79% | 12.8% | -12.7% |
| NC(=O)CN1CCC(C(=O)N2CCCC(OCc3cccnc3)C2)CC1 (stereo not given) | -5.86% | 2.7% | 1.65% | -2.23% | -0.35% | 6.16% | 9.22% | 4.79% | 14.6% | 1.71% |
| Cc1ccc(CN(C)CC(=O)NC2(C)CCS(=O)(=O)C2)cc1 (stereo not given) | -0.346% | 8% | -1.85% | -2.81% | -1.77% | 7.89% | 21.9% | 10% | 15.4% | -11.2% |
| CN1CCN(c2cc(CNC(=O)c3ccc(=O)n(C)c3)ccn2)CC1 | -2.29% | 20.5% | -8.46% | 7.04% | 2.87% | 13.9% | 13.3% | -0.478% | 22.9% | -8.95% |
| O=C(NCc1cc(O)ncn1)C1CCOc2ccccc2C1 (stereo not given) | -6.27% | 5.41% | 6.22% | 1.26% | 5.94% | 14.4% | 15.2% | 6.92% | 12.2% | -2.81% |
